Hits are enriched below; roughly 2.4% of the tested compounds scored in any of these assays.
IL1B cytotox = toxic to HUVEC cells under IL-1B stimulation | cell count reduction, % at 2 µM | HUVEC cell count loss, Hoechst imaging, IL-1B stimulated | 94,000 tested, 0.41% active;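 active = cell count reduction more than 3 SD above the screen-wide mean, cut at about 70% in these data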;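 also: normalized per plate to untreated control cells as the no-loss baseline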
Pyk2 oligo antag = Pyk2 (human) oligomerization antagonism. Q293 cells, Pyk2 FERM NanoBiT luminescence; stronger effect = lower value. z-score (the deposit names both 25 µM and 10 µM). 99,000 tested, 0.83% active. AID 1347419;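 active = Z-score of -3 or lower, scaled per plate to the spread of control and sample wells; inactive = z-score above -3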;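 also: negative z-score means lost luminescence so less FERM oligomerization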
JNK3 blocker = JNK3 (human) kinase inhibition | P53779 | purified JNK3 kinase activity, HTS | inhibition, % at 8 µM | 60,000 tested, 0.61% active | AID 746; in the data active = inhibition above about 17%;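 also: 0% = DMSO and 100% = reference inhibitor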
Target sequence (P53779 whole entry, looked up): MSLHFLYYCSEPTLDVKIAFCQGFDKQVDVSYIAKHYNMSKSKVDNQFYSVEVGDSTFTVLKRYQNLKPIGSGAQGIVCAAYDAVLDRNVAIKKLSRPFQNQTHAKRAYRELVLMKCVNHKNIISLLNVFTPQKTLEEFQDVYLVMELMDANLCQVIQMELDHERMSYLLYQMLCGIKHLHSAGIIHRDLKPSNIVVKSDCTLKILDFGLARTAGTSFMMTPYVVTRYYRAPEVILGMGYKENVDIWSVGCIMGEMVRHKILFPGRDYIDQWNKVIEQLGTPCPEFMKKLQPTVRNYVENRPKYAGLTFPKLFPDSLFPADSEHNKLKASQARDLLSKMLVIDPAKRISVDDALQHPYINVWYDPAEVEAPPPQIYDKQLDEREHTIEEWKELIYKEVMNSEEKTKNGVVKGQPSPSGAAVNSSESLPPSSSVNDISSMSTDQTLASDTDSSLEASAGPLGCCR
NFkB transloc pot = enhances IL-1B driven NFkB nuclear translocation; 94,000 tested, 0.3% active; AID 819; activation, % at 2 µM; HUVEC IL-1B NFkB p65 nuclear translocation imaging;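 active = activation above 40%, about the mean plus 3 SD, also judged a hit on visual image review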;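 also: percent activation is computed from the nuclear over cytoplasmic p65 intensity ratio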
FAK blocker = blocks human focal adhesion kinase activity | Q05397 | biochemical FAK kinase activity assay | inhibition, %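 (tested at 7 µM)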 | 97,000 tested, 0.84% active | AID 727; in the data active = inhibition above about 19%;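 also: 0% = DMSO and 100% = reference compound high control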
IL1B NFkB inh = blocks IL-1B driven NFkB nuclear translocation in HUVEC cells. HUVEC IL-1B NFkB p65 nuclear translocation imaging. inhibition, % at 2 µM. 94,000 tested, 0.43% active;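 active = inhibition above about 30% together with a positive call from visual inspection of the well image, limit read from the data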;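 also: nuclear over cytoplasmic p65 intensity ratio measured by imaging; 0% = IL-1B stimulated DMSO wells and 100% = unstimulated DMSO wells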
Starred values were filed as active, the others as inactive.

Screening Cc1ccc(CNc2ccc(Cl)cc2[N+](=O)[O-])cc1 returned IL1B cytotox 9, Pyk2 oligo antag -0.77, NFkB transloc pot 9, FAK blocker 5 and IL1B NFkB inh -9.
Screening O=C(NCC(c1cccnc1)N1CCOCC1)c1ccc2c(c1)OCO2 (centres undefined) returned IL1B cytotox -32, Pyk2 oligo antag -0.25, NFkB transloc pot -36, FAK blocker -1 and IL1B NFkB inh 36*.
For CC1=CC(=C2C(=O)c3ccccc3C2=O)C=C(C)N1C the results were IL1B cytotox 3, JNK3 blocker 21*, NFkB transloc pot 5, FAK blocker 1 and IL1B NFkB inh -5.
Screening c1ccc(Nc2ccccc2Nc2ccccn2)nc1 returned IL1B cytotox -24, Pyk2 oligo antag -0.75, JNK3 blocker 43*, NFkB transloc pot 15, FAK blocker 1 and IL1B NFkB inh -15.
`COc1ccc(OC)c(C(=O)CSc2nnc(-c3cccnc3)n2C)c1` gave IL1B cytotox -6, Pyk2 oligo antag 0.61, JNK3 blocker -6, NFkB transloc pot 13, FAK blocker 0 and IL1B NFkB inh -13.
For CN1CCN(C(=O)/C(=C\c2ccccc2)c2ccccc2)CC1 the results were IL1B cytotox 11, Pyk2 oligo antag -0.54, NFkB transloc pot -2, FAK blocker 0 and IL1B NFkB inh 2.
`CCOC(=O)CSc1nc(-c2ccc(OC)cc2)ns1` gave IL1B cytotox -15, Pyk2 oligo antag 1.4, JNK3 blocker 1, NFkB transloc pot 0, FAK blocker 1 and IL1B NFkB inh 0.
Screening COc1ccc(NC(=O)c2cccc(NC(=O)C3C4CC5OC(=O)C3C5C4)c2)c(OC)c1 (centres undefined) returned IL1B cytotox -26, Pyk2 oligo antag -0.3, JNK3 blocker -2, NFkB transloc pot 5, FAK blocker -1 and IL1B NFkB inh -5.
CCN(C(=O)c1cc2ccccc2oc1=O)c1ccccc1 was read as IL1B cytotox 4, Pyk2 oligo antag -0.39, NFkB transloc pot -10, FAK blocker 0 and IL1B NFkB inh 10.
CCOC(=O)c1c(NC(=O)c2c(Br)cnn2CC)sc(C)c1C was read as IL1B cytotox 39, Pyk2 oligo antag 0.54, NFkB transloc pot 1, FAK blocker -2 and IL1B NFkB inh -1.
Screening CC1=C(C(=O)OCc2ccc3c(c2)OCO3)C(c2ccccc2)NC(=O)N1 (centres undefined) returned IL1B cytotox -18, Pyk2 oligo antag -3.4*, JNK3 blocker -7, NFkB transloc pot 28, FAK blocker 2 and IL1B NFkB inh -28.
CCc1ccc(C2CC(c3ccccc3)n3ncnc3N2)cc1 (centres undefined) was read as IL1B cytotox 9, NFkB transloc pot 42*, FAK blocker 1 and IL1B NFkB inh -42.
Screening O=C(Nc1ccc2nc(-c3ccc(Br)o3)[nH]c2c1)c1cccs1 returned IL1B cytotox 84*, Pyk2 oligo antag 0.96, JNK3 blocker -8, NFkB transloc pot -99, FAK blocker -1 and IL1B NFkB inh 99*.
Screening N#Cc1ccc(C(c2nnnn2C2CCCC2)N2CCC(Cc3ccccc3)CC2)cc1 (centres undefined) returned IL1B cytotox -10, Pyk2 oligo antag -1.1, NFkB transloc pot -4, FAK blocker -2 and IL1B NFkB inh 4.
`CC(C)c1ccc(C2C3=C(CC(C)(C)CC3=O)NC3=C2C(=O)c2ccccc23)cc1` (centres undefined) gave IL1B cytotox -2, Pyk2 oligo antag -3*, NFkB transloc pot 13, FAK blocker 1 and IL1B NFkB inh -13.
`Cc1[nH]c(=O)[nH]c1C(=O)CCCCC(=O)OCC(=O)Nc1ccccn1` gave IL1B cytotox 6, Pyk2 oligo antag 0.26, JNK3 blocker 43*, NFkB transloc pot 2, FAK blocker 14 and IL1B NFkB inh -2.
For O=C(O)CCCCCCNS(=O)(=O)c1ccccc1 the results were IL1B cytotox -2, Pyk2 oligo antag 1.4, NFkB transloc pot 4, FAK blocker 0 and IL1B NFkB inh -4.
Screening CC(C)(C)c1csc(NC(=O)c2ccc(Cl)s2)n1 returned IL1B cytotox -20, Pyk2 oligo antag -3*, JNK3 blocker -3, NFkB transloc pot 12, FAK blocker 4 and IL1B NFkB inh -12.
`CCOc1ccc(-c2csc(/C(C#N)=C\c3ccc(O)c([N+](=O)[O-])c3)n2)cc1` gave Pyk2 oligo antag -2.9.
Screening Cc1ccc(-c2cc(N)n(-c3ccccc3)n2)cc1 returned IL1B cytotox -18, Pyk2 oligo antag -0.06, NFkB transloc pot -67, FAK blocker 0 and IL1B NFkB inh 67*.
COc1ccc(C(=O)c2ccc(OC)c(OC)c2)cc1 was read as IL1B cytotox -14, Pyk2 oligo antag 0.92, NFkB transloc pot 3, FAK blocker -2 and IL1B NFkB inh -3.
Screening CC1CCN(CCNC(=O)C2CCCN(S(=O)(=O)c3cccc4nonc34)C2)CC1 (centres undefined) returned IL1B cytotox -20, Pyk2 oligo antag 1.3, NFkB transloc pot 8, FAK blocker 1 and IL1B NFkB inh -8.
For N#Cc1c(NC(=O)CSc2n[nH]c(N)n2)oc(-c2ccccc2)c1-c1ccccc1 the results were IL1B cytotox 9, Pyk2 oligo antag -3.4*, NFkB transloc pot 4, FAK blocker -1 and IL1B NFkB inh -4.
Cc1ccc2nc(Cc3ccc(N)cc3)oc2c1 was read as IL1B cytotox -3, Pyk2 oligo antag 0.31, JNK3 blocker 21*, NFkB transloc pot 13, FAK blocker 0 and IL1B NFkB inh -13.
`CC(C)c1ccc(N=c2c([N+](=O)[O-])nn(-c3ccc4c(c3)OCCO4)n2O)cc1` gave IL1B cytotox -28, Pyk2 oligo antag -4*, NFkB transloc pot 4, FAK blocker -3 and IL1B NFkB inh -4.
Screening O=C(c1ccc(COc2ccccc2Br)cc1)N1CCCCC1 returned IL1B cytotox 0, Pyk2 oligo antag -1.3, NFkB transloc pot 54*, FAK blocker 2 and IL1B NFkB inh -54.
`CCOC(=O)c1cccc(NS(=O)(=O)c2cnc[nH]2)c1` gave Pyk2 oligo antag 0.03 and JNK3 blocker 0.
For CC(C)CCNC(=O)c1cc(-c2ccco2)nc2ccccc12 the results were IL1B cytotox -13, Pyk2 oligo antag 0.43, NFkB transloc pot -10, FAK blocker 1 and IL1B NFkB inh 10.
Screening CCOC(=O)N1CCN(C2CC(=O)N(c3ccc(Oc4ccccc4)cc3)C2=O)CC1 (centres undefined) returned IL1B cytotox -38, Pyk2 oligo antag 0.95, NFkB transloc pot 7, FAK blocker -2 and IL1B NFkB inh -7.
For CCn1c(=NC(=O)c2ccc(S(=O)(=O)N3CCOCC3)cc2)sc2cccc(OC)c21 the results were IL1B cytotox -47, Pyk2 oligo antag -1.7, JNK3 blocker 0, NFkB transloc pot -2, FAK blocker 4 and IL1B NFkB inh 4.
Screening CN(C)c1ccc(/C=N/NC(=O)c2ccc(Cl)cc2)cc1 returned IL1B cytotox -30, Pyk2 oligo antag -0.44, NFkB transloc pot -50, FAK blocker 6 and IL1B NFkB inh 50*.

Assay outcomes (PubChem BioAssay)
